Records with an inconclusive call do not appear. Active and inactive are the calls of the source. Calls follow the shape of the dose curve; as a rule, active = well fitted curve in the direction sought with a large enough effect; inconclusive = small, poorly fitted or top-dose-only effect, or another doubt; inactive = no such curve, though single readings can be large; an effect the other way counts as inactive or inconclusive.
What was measured:
[1] = qHTS of pediatric cancer cell lines to identify multiple opportunities for drug repurposing: Primary screen for Rh41 cells (AID 1347108); settings: Rh41 rhabdomyosarcoma viability, CellTiter-Glo luminescence, 48 h; series mostly up to 46 µM; also: nearly all actives have a fitted effect of over 70% in size
Method in brief: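 ATP-based luminescence (CellTiter-Glo) quantifies viability after a 48-hour exposure. Compounds are dosed across 8 or 11 final concentrations; DMSO and 2.3 µM bortezomib serve as controls.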

[2] = qHTS of pediatric cancer cell lines to identify multiple opportunities for drug repurposing: Confirmatory screen for NB1643 cells (AID 1347109); settings: NB1643 neuroblastoma cell viability; series mostly up to 45.9 µM; also: nearly all actives have a fitted effect of over 45% in size
Method in brief: (§1)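 Cells (500-1,000/well) in growth media were settled 5 h at 37 degrees C, then given compounds for 48 h. Viability was read as CellTiter-Glo luminescence. Primary runs used MIPE at 11 points (0.78 nM-46 µM) and NPC at 8 points (0.59 nM-46 µM); follow-ups used 11 points.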

[3] = qHTS of pediatric cancer cell lines to identify multiple opportunities for drug repurposing: Confirmatory screen for BT-12 cells (AID 1347112); settings: BT-12 rhabdoid tumor cells, viability; series mostly up to 45.9 µM; also: nearly all actives have a fitted effect of over 55% in size
Method in brief: as §1

[4] = qHTS of pediatric cancer cell lines to identify multiple opportunities for drug repurposing: Confirmatory screen for LAN-5 cells (AID 1347113); settings: LAN-5 neuroblastoma cell viability; series mostly up to 45.9 µM; also: nearly all actives have a fitted effect of over 65% in size
Method in brief: as §1

[5] = qHTS of pediatric cancer cell lines to identify multiple opportunities for drug repurposing: Confirmatory screen for NB-EBc1 cells (AID 1347115); settings: NB-EBc1 neuroblastoma cells, viability (cytotoxicity); series mostly up to 45.9 µM;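 also: cells exposed to compound for 48 h before the viability read; nearly all actives have a fitted effect of over 45% in size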
Method in brief: as §1

[6] = qHTS of pediatric cancer cell lines to identify multiple opportunities for drug repurposing: Confirmatory screen for BT-37 cells (AID 1347117); settings: BT-37 pediatric cancer cells, viability; series mostly up to 45.9 µM; also: nearly all actives have a fitted effect of over 55% in size
Method in brief: as §1

[7] = qHTS of pediatric cancer cell lines to identify multiple opportunities for drug repurposing: Confirmatory screen for A673 cells (AID 1347110); settings: A673 Ewing sarcoma cell viability; series mostly up to 45.9 µM;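 also: cells exposed to compound for 48 h before the viability read; nearly all actives have a fitted effect of over 65% in size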
Method in brief: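 A673 cells at 500-1,000 cells/well were dosed 5 h after plating, in dilution series up to 46 uM final; primary runs used 8 or 11 points and confirmatory runs used 11 points. Viability was read by CellTiter-Glo luminescence after 48 h, against DMSO and 2.3 uM bortezomib controls.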

[8] = qHTS of pediatric cancer cell lines to identify multiple opportunities for drug repurposing: Confirmatory screen for SK-N-MC cells (AID 1347111); settings: SK-N-MC cell viability; series mostly up to 45.9 µM;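 also: cells exposed to compound for 48 h before the readout; nearly all actives have a fitted effect of over 70% in size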
Method in brief: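 Metabolically active cells were quantified by ATP-dependent luminescence (CellTiter-Glo, 15 min at room temperature) following 48 h treatment. Cells had been plated at 500-1,000 per well and settled for 5 h beforehand.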

[9] = qHTS of pediatric cancer cell lines to identify multiple opportunities for drug repurposing: Confirmatory screen for DAOY cells (AID 1347114); settings: DAOY medulloblastoma cells viability, cytotoxicity qHTS; series mostly up to 45.9 µM; also: nearly all actives have a fitted effect of over 65% in size
Method in brief: (§2)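 Viability measured as metabolically active cells via CellTiter-Glo luminescence following 48 hours of compound exposure, 11-point dilutions in confirmatory testing. 500-1,000 cells/well plated 5 hours before dosing; controls were DMSO and 2.3 µM bortezomib.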

[10] = qHTS of pediatric cancer cell lines to identify multiple opportunities for drug repurposing: Confirmatory screen for SJ-GBM2 cells (AID 1347116); settings: SJ-GBM2 glioblastoma cells, viability; series mostly up to 45.9 µM; also: nearly all actives have a fitted effect of over 60% in size
Method in brief: as §2

Measured: Potency
Potency is read from the fitted curve at half-maximal effect.

COc1cc(CNC(=O)CCCCC=CC(C)C)ccc1O
inactive: [1] | [2] | [3] | [4] | [5] | [6]

CN(C)CCN(C)C(=O)c1ccc(NC(=O)Nc2ccc(-c3nc(N4CCOCC4)c4ccn(CC(F)(F)F)c4n3)cc2)cc1
inactive: [5]
active: [1] 0.166 µM | [7] 0.293 µM | [3] 18.5 µM | [4] 0.414 µM

CC1=C(CC(=O)O)c2cc(F)ccc2C1=Cc1ccc(S(C)=O)cc1 (stereo unspecified)
not listed: [1] | [9] | [10]
inactive: all other assays above

C[C@@]1(C(=O)Nc2ccc(F)nc2)CCCN1c1nc(Nc2cc(C3CC3)[nH]n2)c2cccn2n1
active: [2] 0.293 µM | [7] 0.465 µM | [4] 0.147 µM | [5] 1.47 µM | [6] 2.93 µM

CC(C)CN(C[C@H](O)[C@H](Cc1ccccc1)NC(=O)O[C@H]1CCOC1)S(=O)(=O)c1ccc(N)cc1
inactive: [2] | [3] | [4] | [9] | [10] | [6]

Cc1csc(-c2nnc(Nc3ccc(Oc4ncccc4-c4ccnc(N)n4)cc3)c3ccccc23)c1
active: [7] 9.27 µM | [9] 23.3 µM

CCC(C)SSc1ncc[nH]1 (stereo unspecified)
active: [2] 18.5 µM | [3] 23.3 µM | [4] 13.1 µM

O=C1NC(=O)C(c2cnc3ccccn23)=C1c1cn2c3c(cccc13)CN(C(=O)N1CCOCC1)CC2
active: [5] 2.93 µM | [6] 16.5 µM

CC1(COc2ccc3c(c2)ncn3-c2ccc3cccc(N4CCC(N)CC4)c3n2)COC1
active: [7] 7.37 µM | [9] 20.8 µM
inactive: [5]

COC1CCC(C(=O)c2ccc3nc4c(cc3c2)CCCO4)CC1 (stereo unspecified)
inactive: [2] | [3] | [4] | [5] | [10] | [6]

Cc1cccc(-c2[nH]c(C(C)(C)C)nc2-c2ccc3c(c2)OCO3)n1
active: [7] 13.1 µM | [3] 11.7 µM | [4] 2.61 µM | [6] 8.27 µM

CON(C)C(=O)N1N=C(c2cc(F)ccc2F)S[C@]1(CCCN)c1ccccc1
active: [7] 0.0104 µM | [6] 0.0074 µM

CCC(c1ccc(O)cc1)C(CC)c1ccc(O)cc1 (stereo unspecified)
inactive: [7]
active: [8] 9.27 µM | [6] 10.4 µM

O=C1Nc2ccc(I)cc2C1=Cc1cc(Br)c(O)c(Br)c1
active: [7] 11.7 µM
not listed: [1] | [2] | [4]
inactive: all other assays above

CC(C)C[C@@H](C(=O)N[C@H](C(=O)OC1CCCC1)c1ccccc1)[C@H](O)C(=O)NO
active: [2] 20.8 µM | [9] 18.5 µM
inactive: [3] | [5]

COc1cc([C@@H]2c3cc4c(cc3[C@@H](O[C@@H]3O[C@@H]5CO[C@@H](C)O[C@@H]5[C@H](O)[C@@H]3O)[C@H]3COC(=O)[C@H]23)OCO4)cc(OC)c1O
active: [2] 1.47 µM | [7] 4.65 µM | [4] 1.47 µM | [5] 1.47 µM | [10] 9.27 µM | [6] 0.737 µM

CN(C(Cc1ccc(OS(=O)(=O)c2cccc3cnccc23)cc1)C(=O)N1CCN(c2ccccc2)CC1)S(=O)(=O)c1cccc2cnccc12 (stereo unspecified)
inactive: [7] | [9]

Cc1ccc(S(=O)(=O)Nc2nc3ccccc3nc2Nc2ccc3nsnc3c2)cc1
active: [2] 9.1 µM | [6] 1.29 µM
inactive: [7] | [3] | [5]

N#CC(=C1Nc2ccccc2S1)c1ccnc(OCc2ccc(CN3CCOCC3)cc2)n1
inactive: [4] | [5]

CCC[C@H](Nc1nc(-c2ccc(NC(=O)NCC)c(OC)c2)ncc1C)c1cccnc1
active: [2] 0.165 µM | [7] 0.233 µM | [4] 0.414 µM | [5] 0.329 µM | [6] 0.329 µM

Cc1c(C(=O)Nc2ccc(N3C[C@@H](C)O[C@@H](C)C3)nc2)cccc1-c1ccc(OC(F)(F)F)cc1
inactive: [2] | [4] | [5] | [10]

CC(C)CN(C[C@@H](O)[C@H](Cc1ccccc1)NC(=O)O[C@H]1CO[C@H]2OCC[C@H]21)S(=O)(=O)c1ccc(N)cc1
inactive: [7] | [3] | [5]

COc1ccc2c(c1)c(C1=C(c3c[nH]c4ccccc34)C(=O)NC1=O)cn2CCCN(C)C
active: [2] 20.8 µM | [4] 16.5 µM | [6] 23.3 µM

Cc1ccc(C(=O)N(CCCN)[C@@H](c2nc3cc(Cl)ccc3c(=O)n2Cc2ccccc2)C(C)C)cc1
active: [7] 0.0076 µM | [3] 0.759 µM | [6] 0.0537 µM

CC1=C[C@@H]2[C@@H]([C@@H](O)C[C@@]3(C)[C@H]2C[C@@H](C)[C@]3(O)C(=O)CO)[C@@]2(C)Cc3cnn(-c4ccccc4)c3C=C12
active: [7] 23.3 µM | [8] 9.27 µM
inactive: [3]

COc1cc2c(cc1OC)[C@@H]1Cc3ccc(OC)c(OC)c3CN1CC2
inactive: [7]

CCCC1OC2C[C@@H]3[C@H]4CCC5=CC(=O)C=C[C@]5(C)[C@H]4C(O)C[C@]3(C)[C@]2(C(=O)CO)O1 (stereo partly specified)
active: [10] 1.47 µM
inactive: [7] | [3] | [5]

COc1cc2nccc(Oc3ccc(NC(=O)Nc4cc(C)on4)c(Cl)c3)c2cc1OC
inactive: [4]
active: [7] 18.5 µM | [8] 16.5 µM

CCC(=O)OCC(=O)[C@@]1(OC(=O)CC)[C@@H](C)C[C@@H]2[C@H]3CCC4=CC(=O)C=C[C@]4(C)[C@@]3(F)[C@@H](O)C[C@@]21C
inactive: [2] | [3] | [4] | [10] | [6]

COc1cc2ncnc(Nc3cc(Br)c(O)c(Br)c3)c2cc1OC
inactive: [3] | [5] | [10]

C[C@H](c1ccc(F)cc1CCCC(=O)O)N(c1cc(F)ccc1F)S(=O)(=O)c1ccc(Cl)cc1
inactive: [7] | [3] | [4] | [5] | [6]

CC(C)C[C@H](NC(=O)c1cc2ccccc2s1)C(=O)N1CCN(C(=O)[C@H](CO)NS(=O)(=O)c2ccc(Cl)cc2Cl)CC1
active: [3] 0.0037 µM | [4] 23.3 µM | [6] 13.1 µM
inactive: [10]

CCN(CCO)CCCOc1ccc2c(Nc3cc(CC(=O)Nc4cccc(F)c4)[nH]n3)ncnc2c1
inactive: [3] | [5] | [10]
active: [7] 10.4 µM | [8] 0.104 µM

CNC(=O)[C@H](CC1=CN=C2C=CCC=C12)NC(=O)[C@@H](CC(=O)NO)CC(C)C
active: [7] 14.7 µM | [3] 2.61 µM | [6] 0.827 µM

CC[C@]1(O)C[C@H]2CN(CCC3=c4ccccc4=N[C]3[C@@](C(=O)OC)(c3cc4c(cc3OC)N(C)[C@H]3[C@@](O)(C(N)=O)[C@H](O)[C@]5(CC)C=CCN6CC[C@]43[C@@H]65)C2)C1
active: [2] 0.104 µM | [7] 0.0585 µM | [3] 0.147 µM | [4] 0.147 µM | [6] 0.0737 µM

Cc1ccc2c(c1)C(=O)[C@]1(O)CCN(c3ccccc3)C1=N2
inactive: [3] | [4] | [5] | [10] | [6]

CCCCn1c(=O)n(Cc2ccccc2F)c(=O)c2[nH]c(Cc3ccc(NC(C)=O)cc3)nc21
active: [10] 11.7 µM
inactive: [2] | [3] | [4] | [5] | [6]

COc1cc2c(cc1Cc1cccc(Cl)c1F)c(=O)c(C(=O)O)cn2[C@H](CO)C(C)C
inactive: [10]

Reference: PubChem BioAssay (NCATS)
